From PubChem BioAssay
Wnt act = activates Wnt/beta-catenin signaling in a reporter cell assay; activator, plate reader; activation, % at 9.35 µM; 1.2% of 300,000 active; in the data active = activation above about 30%, passing the limit was not always enough; inconclusive = no clear call, values can overlap the other calls;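 also: 0% = neutral control wells and 100% = positive control wells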
MITF TRPM1 inh = MITF TRPM1 promoter inhibition in SK-MEL-5 cells; inhibition, % at 12.5 µM; 0.83% of 330,000 active; AID 488899; SK-MEL-5 TRPM1 promoter luciferase, 24 h;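 active = mean inhibition across replicates of 60% or more, whatever share of single replicates reaches that level; inconclusive = some that reach 60%, reason not given; inactive = mean inhibition across replicates below 60%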
MITF TRPM1 HTS = activators of MITF-driven TRPM1 promoter activity in SK-MEL-5 cells | SK-MEL-5 TRPM1-promoter luciferase, 24 h; % of positive control, neutral wells = 0 | activation, % at 12.5 µM | 0.75% of 300,000 active;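 active = mean activation of at least 80% with every replicate also reaching 80%; inconclusive = mean reaches 80% but some replicate falls short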;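 also: 0% = neutral control wells and 100% = parthenolide positive control wells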
esBAF inh = SWI/SNF esBAF complex inhibition; 2% of 350,000 active; reporter increase, % at 12.5 µM; mouse ES cells, Bmi1-luciferase knock-in reporter, 24 h; 100% = twice the neutral-well signal; AID 602393; in the data active = activation above about 40%; inconclusive = no clear call, values can overlap the other calls;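 also: 0% = median of the plate's neutral control wells and 100% = double that signal; a rise in the Bmi1 reporter signal indicates esBAF inhibition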
PAX8 inh HTS = inhibitors of PAX8 transcriptional activity in RMG-I cells; RMG-I TPO-luciferase reporter, SteadyGlo, 24 h; inhibition, % at 12.6 µM; 1.2% of 360,000 active; AID 652154;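 active = mean replicate inhibition at least 60% with every replicate also reaching 60%; inconclusive = only one of the two criteria is met; inactive = mean below 60% and not all replicates reaching 60%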;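 also: luciferase light reporting Pax8 driven TPO promoter activity; plate controls were median of neutral control wells for no effect and mitoxantrone controls for full effect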
EWS-Fli inh = EWS/Fli transcriptional activity inhibition | 0.67% of 350,000 active | AID 651661 | inhibition, % at 12.6 µM | A673 NR0B1-luciferase reporter, viability-normalised;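 active = mean inhibition of at least 50% after viability correction, with every replicate also passing that limit; inconclusive = mean reaches 50% but only one of two replicates passes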;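 also: firefly luciferase signal divided by Alamar Blue viability fluorescence both relative to DMSO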
Ring1 derepress = esBAF inhibition confirmed by Ring1 de-repression. AID 743176. fold change at 33 µM. mouse ESC E14, Ring1 mRNA RT-qPCR fold change. 550 tested, under 10 active. shares compounds with esBAF inh;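 active = Ring1 gene expression raised more than 2-fold over untreated cells in both replicates at either tested dose; inconclusive = only one replicate above 2-fold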;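 also: Ring1 transcript normalised to actin housekeeping signal by TaqMan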
Fgf4 repress = represses Fgf4 in mouse ESCs, confirming esBAF inhibition; shares compounds with esBAF inh; mouse ESC E14, Fgf4 mRNA qPCR fold change; hits give low values; Fgf4 expression fold change at 33 µM; 4% of 550 active; AID 743177;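 active = Fgf4 expression under 0.8 fold of control in both repeat measurements at one or both tested doses; inconclusive = under 0.8 fold in just a single repeat measurement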;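 also: Fgf4 transcript normalised to actin in duplex TaqMan qPCR; cells exposed to compound for 24 h before lysis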
Bmi1 derepress = de-represses Bmi1 in mouse ESCs, confirming esBAF inhibition. 550 tested, under 10 active. mouse ESE14 ES cells, Bmi1 mRNA qPCR fold; hits give high values. shares compounds with esBAF inh. fold change at 33 µM. AID 743180;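 active = Bmi1 expression fold change above 6 at either tested concentration, seen in replicate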;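 also: higher fold means more Bmi1 de-repression and stronger esBAF inhibition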
A549 tox SP = A549 cell cytotoxicity; AID 743188; cell viability change % (negative = cytotoxic), % at 25 µM, hits read low; shares compounds with esBAF inh; plate reader; 550 tested, under 10 active; call rule not given here
HepG2 tox SP = HepG2 cell cytotoxicity at single point; shares compounds with esBAF inh; plate reader; hits give low values; activity change, negative = inhibition, % at 25 µM; AID 743189; 4% of 550 active; in the data active = activity change below about -50%
HEK293 tox SP = kills or reduces viability of HEK293 cells. shares compounds with esBAF inh. HEK293 cytotoxicity, plate reader. activity change, negative = inhibition, % at 25 µM, hits read low. 3% of 550 active. AID 743190; in the data active = activity change below about -38%, passing the limit was not always enough
The depositor's hits bear a star. This is a sample that favours compounds with a hit; in the whole collection about 4% have one here.

For c1ccc(-c2nnc3oc(-c4cccs4)nn23)cc1 the results were Wnt act -0.9, esBAF inh 166.4*, PAX8 inh HTS 5.3, EWS-Fli inh -1.0, Ring1 derepress 1.21, Fgf4 repress inconclusive, Bmi1 derepress 2.78, A549 tox SP -8.5, HepG2 tox SP -39.3 and HEK293 tox SP -11.7.
COC(=O)c1cnc(SCc2ccc(Cl)cc2)n1C was read as Wnt act -3.0, MITF TRPM1 inh -27.8, MITF TRPM1 HTS 31.3, PAX8 inh HTS -75.1 and EWS-Fli inh -58.4.
`COc1ccc2c3c([nH]c2c1)[C@H](CO)N(Cc1cccc(F)c1)CC31CN(CC2CC2)C1` gave PAX8 inh HTS 6.1 and EWS-Fli inh 5.5.
CC(=O)N1CCN(C2=Nc3cccc4cccc2c34)CC1 was read as Wnt act 11.0, MITF TRPM1 inh -18.0, MITF TRPM1 HTS 19.6 and esBAF inh 16.7.
Screening COc1ccc(Cl)cc1C(=O)NNC(=O)c1cccs1 returned Wnt act -0.3, MITF TRPM1 inh -37.1, MITF TRPM1 HTS 38.0, esBAF inh 54.6*, PAX8 inh HTS -148.5, EWS-Fli inh -55.2, Ring1 derepress 1.33, Fgf4 repress 0.956, Bmi1 derepress 1.42, A549 tox SP -3.2, HepG2 tox SP -35.4 and HEK293 tox SP -14.8.
For O=C(Cn1c(/C=C/c2ccccc2)nc2ccccc21)Nc1ccc(F)cc1 the results were Wnt act 15.7, MITF TRPM1 inh -85.1, MITF TRPM1 HTS 85.3*, esBAF inh 80.0*, PAX8 inh HTS -85.1, EWS-Fli inh -110.4, Ring1 derepress 0.989, Fgf4 repress 0.997, Bmi1 derepress 1.49, A549 tox SP 6.7, HepG2 tox SP 29.8 and HEK293 tox SP 3.0.
CCN1CCN(Cc2ccc(NC(=O)c3ccc(C)c(NC(=O)c4ccc5n[nH]nc5c4)c3)cc2C(F)(F)F)CC1 was read as Wnt act -4.4, MITF TRPM1 inh 29.0, MITF TRPM1 HTS -28.5, esBAF inh -7.6, PAX8 inh HTS -6.2 and EWS-Fli inh 1.6.
Clc1ccc(-c2csc(N3CCSCC3)n2)cc1 was read as Wnt act 9.5, MITF TRPM1 inh -50.0, MITF TRPM1 HTS 45.8, esBAF inh 75.9*, PAX8 inh HTS -44.7, EWS-Fli inh -83.1, Ring1 derepress 0.986, Fgf4 repress 0.867, Bmi1 derepress 1.74, A549 tox SP -7.3, HepG2 tox SP -11.4 and HEK293 tox SP -10.6.
COCCOC(=O)N1C(=O)[C@@]2(c3cc(C#CCCO)ccc31)[C@H](C(=O)NC[C@H](O)c1ccccc1)[C@H]1C(=O)O[C@H](c3ccccc3)[C@H](c3ccccc3)N1[C@@H]2c1ccc(O)cc1 was read as EWS-Fli inh -4.6.
Cc1ccc(CNc2nc3cc(-c4ccccc4C)sc3c(=O)n2C)c(C)c1 was read as Wnt act -1.0, esBAF inh 0.6, PAX8 inh HTS 27.4 and EWS-Fli inh 9.7.
CC(C)(C)NC(=O)C(c1ccccc1)n1c(=O)c(-c2cc3ccccc3[nH]2)nc2ccccc21 (stereo not drawn) was read as Wnt act 0.4, PAX8 inh HTS 10.4 and EWS-Fli inh 6.3.
COc1ccc2c(c1OC)C(=O)N1c3ccccc3SC21 (stereo not drawn) was read as MITF TRPM1 inh -40.8, MITF TRPM1 HTS 42.1, esBAF inh 78.0*, Ring1 derepress 1.03, Fgf4 repress 0.978, Bmi1 derepress 1.38, A549 tox SP 9.0, HepG2 tox SP -23.7 and HEK293 tox SP -4.5.
Screening C[C@H](CO)N1C[C@H](C)[C@@H](CN(C)C(=O)c2ccncc2)Oc2cc(-c3cccc(C#N)c3)ccc2S1(=O)=O returned esBAF inh -6.5, PAX8 inh HTS -10.8 and EWS-Fli inh 5.4.
Screening Cc1ccc(-c2cnc3c(c2)C(=O)N([C@@H](C)CO)C[C@H](C)[C@@H](CN(C)C(=O)Cc2cccnc2)O3)cc1 returned esBAF inh -22.7, PAX8 inh HTS 4.9 and EWS-Fli inh 7.9.
Cc1ccc(C(=O)Nc2sc3c(c2C(=O)O)CCCCC3)o1 was read as MITF TRPM1 inh -48.3, MITF TRPM1 HTS 58.1 and esBAF inh 10.1.
For O=C(c1ccncc1)N1C[C@H]2[C@@H](c3ccccc31)[C@H](CO)N2C(=O)Nc1ccccc1Cl the results were esBAF inh 0.8, PAX8 inh HTS 9.8 and EWS-Fli inh -1.3.
`CC(C)NC(=O)N(C)C[C@H]1OCCCC[C@H](C)Oc2ccc(NS(=O)(=O)c3ccc(F)cc3)cc2C(=O)N([C@H](C)CO)C[C@H]1C` gave esBAF inh -9.7, PAX8 inh HTS 8.5 and EWS-Fli inh -2.5.
CC(C)N1CC2(CC(c3ccccc3F)=NO2)CN1C(=O)c1ccc(C(C)(C)C)cc1 (stereo not drawn) was read as Wnt act -0.6, esBAF inh 74.6*, PAX8 inh HTS -59.6, EWS-Fli inh -73.8, Ring1 derepress 0.917, Fgf4 repress 0.888, Bmi1 derepress 1.66, A549 tox SP -6.4, HepG2 tox SP -1.0 and HEK293 tox SP -8.7.
For O=c1oc(-c2ccccc2)cc2ccccc12 the results were Wnt act 0.8, esBAF inh 77.0*, EWS-Fli inh -109.8, Ring1 derepress 1.26, Fgf4 repress 1.01, Bmi1 derepress 2.03, A549 tox SP 3.1, HepG2 tox SP -12.8 and HEK293 tox SP -3.4.
COc1cc(/C=N/Nc2ccc(Cl)c(C(=O)O)c2)ccc1OC(=O)c1ccco1 was read as Wnt act -1.0, MITF TRPM1 inh 27.8, MITF TRPM1 HTS -28.0, esBAF inh 10.0, PAX8 inh HTS -7.3 and EWS-Fli inh -31.1.
Screening c1ccc2c(c1)Nc1cc3ccccc3cc1O2 returned Wnt act 6.9, MITF TRPM1 inh -35.7, MITF TRPM1 HTS 44.2, esBAF inh 84.0*, PAX8 inh HTS -90.0, EWS-Fli inh -54.8, Ring1 derepress 1.27, Fgf4 repress 0.903, Bmi1 derepress 1.49, A549 tox SP -1.7, HepG2 tox SP -1.1 and HEK293 tox SP -8.5.
